According to PubChem BioAssay AID1345083 (National Center for Advancing Translational Sciences (NCATS), 2018):
In all, about 94,000 compounds went through this assay and about 6,200 (6.6%) were called active. Roughly 31% stayed inconclusive and do not appear here. Only a selection was taken, and actives are over-represented in it overall. A number with no mark means an inactive call. Calls follow the shape of the dose curve; as a rule, active = well fitted inhibition curve with a large enough effect; inconclusive = small, poorly fitted or top-dose-only effect; inactive = flat fitted curve, though single readings scatter.

Assay: Cytotoxic Profiling in HEK 293 Cell Line of Diverse Libraries Using Quantitative High-Throughput Screening; also: nearly all actives have a fitted effect of over 60% in size
Conditions: HEK 293 viability, ATP luminescence (CellTiter-Glo), 48-72 h; series mostly up to 115 µM; activity change, negative = cytotoxicity: at the top concentration
Summary of the method: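 HEK 293 seeded at 250 cells/well receive compound via pintool. After 48 or 72 hr at 37 degree Celsius, 5% CO2 and 95% humidity, CellTiter-Glo is dispensed and luminescence read following 10 min at room temperature.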
% is scaled to controls: 0 for no effect and ±100 for the full control effect; potency is read from the fitted curve at half-maximal effect.

Row | Compound | activity change, negative = cytotoxicity | Potency | outcome
1 | CN1CCN(C(=O)C(C)(C)Oc2nn(Cc3cccc(Cl)c3)c3ccccc23)CC1 |  | 70.8 µM (active) | 
2 | CC(=O)N1CCCN(C(=O)C2CCCCN2Cc2ccc(-c3ccsc3)cc2)CC1 (stereo not drawn) | -10.1% |  | 
3 | O=C(C1CCC1)N1CCC(Oc2cccnc2)C1 (stereo not drawn) | 13.3% |  | 
4 | Cc1cc(C(=O)N2C[C@@H](COCC(N)=O)[C@H](c3ccncc3)C2)c(C)o1 | -13.7% |  | 
5 | COc1cccc(CN2CCN(c3ncccc3Cl)CC2CCO)c1 (stereo not drawn) | -18.9% |  | 
6 | COc1ccccc1-c1nnc2ccc(C(=O)NC3CC3)cn12 | -6.24% [at 172 µM] |  | 
7 | CCOc1ccc(NC(=O)C2(Cc3cccnc3)CCCCC(=O)N2)cc1 (stereo not drawn) | -22.4% |  | 
8 | COCc1cc(C[C@@H]2CC[C@H](O)[C@@H](CN(C)C)O2)no1 | 2.42% [at 230 µM] |  | 
9 | O=C(Cn1nc2c(cc1=O)CCCC2)Nc1nc(-c2ccc3c(c2)OCO3)cs1 | 5.94% |  | 
10 | NCc1ccccc1-c1ccc(F)cc1 | -28.9% [at 172 µM] |  | 
11 | O=C(NCc1ccc(C(F)(F)F)cc1)c1ccc2nnc(-c3ccc(C(F)(F)F)cc3)n2c1 |  | 35.5 µM (active) | 
12 | CNC(=O)c1cc(C)nc2onc(C3CCN(C(=O)c4ccc(C)cc4)CC3)c12 | -0.605% |  | 
13 | Cc1cccc(-c2cccc(NC(=O)C3CCCN(C(=O)CC(F)(F)F)C3)c2)c1 (stereo not drawn) |  | 31.6 µM (active) | 
14 | O=C(NCC1CC1)c1cn(C2CN(C(=O)Nc3ccccc3)C2)nn1 | 3.71% |  | 
15 | Cn1nccc1C(=O)NC1CCCN(c2cc(N3CCCC3)ncn2)C1 (stereo not drawn) | -1.62% |  | 
16 | CC1(C)[C@H](Cc2cc(CC3CCCCC3)on2)C[C@@H]1NC(=O)C1CCC1 |  | 35.5 µM (active) | 
17 | O=C1CCN(Cc2ccc(C(F)(F)F)cc2)CCCOCCN1 | -16.5% |  | 
18 | O=C(N[C@@H]1CN(C(=O)c2ccc3nc[nH]c3c2)CC[C@@H]1CO)C1CC1 | -3.61% |  | 
19 | Cc1nn2c(c1-c1ccccc1C(C)C)N(C(=O)c1cnccn1)CCC2 | -10.1% [at 172 µM] |  | 
20 | Cc1ccccc1CN1CCC2(C1)C(=O)N(C)C(=O)N2C (stereo not drawn) | -6.62% |  | 
21 | CCC(C)N1CCN(C(=O)CCc2ccc3c(c2)CN(C(=O)NC(C)C)CCO3)CC1 (stereo not drawn) | -4.09% |  | 
22 | CNC(=O)N1CCC(C2CCN(C(=O)C3CC=CC3)C2)CC1 (stereo not drawn) | -10.2% |  | 
23 | COc1ccc(CC(=O)N2CCC(C(=O)N3CCC(N4Cc5ccccc5C4=O)CC3)CC2)cc1 | -9.54% |  | 
24 | Cc1cnc(C(=O)NC2CC(c3nnc(CO)n3C3CC3)C2)[nH]1 (stereo not drawn) | 4.88% |  | 

Row | Compound | activity change, negative = cytotoxicity | Potency | outcome
25 | CN1CCC(N2CC[C@H](c3nc4ccccc4s3)C2)CC1 |  | 31.6 µM (active) | 
26 | CN1CCN(C(=O)c2nc3sccn3c2-c2ccc(F)cc2)CC1 | -3.39% |  | 
27 | COc1ccc(-n2nc(C)c([C@@H]3C=C[C@@H](NC(=O)Nc4ccccc4)C3)c2C)cc1 |  | 50.1 µM (active) | 
28 | O=C1CN(Cc2ccc(-c3ccccc3)cc2)CCN1c1cc(Cl)ncn1 |  | 31.6 µM (active) | 
29 | CC(=O)c1c(C)nn(CC(=O)N2CCC(c3cc(C(C)C)n[nH]3)CC2)c1C | 2.16% |  | 
30 | CNC(=O)c1cc(C)nc2onc(C3CCCN3C(=O)Cc3ccc(F)cc3)c12 (stereo not drawn) | -7.3% |  | 
31 | O=C(Nc1cccc(C(F)(F)F)c1)O[C@@H]1CO[C@H]2[C@@H]1OC[C@@H]2Nc1nccc(-c2ccc3c(c2)OCO3)n1 |  | 50.1 µM (active) | 
32 | COCCS(=O)(=O)c1ncc(CN2CCCCO2)n1Cc1ccccc1 | -24% |  | 
33 | Cc1occc1C(=O)N[C@@H]1CN(Cc2cccnc2)C[C@H]1CN(C)C | -0.747% |  | 
34 | COc1ccc(-c2ccc(C(=O)N3CCN(C(=O)c4cccc(Cl)c4)CC3)cc2)nn1 | -0.234% |  | 
35 | O=C(Cc1ccc(F)cc1)NC1CCN(c2cc(-c3ccc(Cl)cc3)[nH]n2)CC1 | 1.39% |  | 
36 | CC1=C[C@@H](CC#N)[C@H](C(C)C)C[C@H]1CC(=O)N1CCN(C)CC1 | -28.2% [at 172 µM] |  | 
37 | O=C1CC(c2ccccc2)N(C(=O)C2CC2)CCCN(C(=O)Cc2cccc(F)c2)CCN1 (stereo not drawn) | 2.27% |  | 
38 | CC1Oc2ccc(NC(=O)c3ccc([N+](=O)[O-])cc3)cc2CN(Cc2ccccc2)C1=O (stereo not drawn) |  | 31.6 µM (active) | 
39 | COc1cccc(CC(=O)NC2CCN(c3cn[nH]c(=O)c3)CC2)c1 | 1.18% |  | 
40 | Fc1ccc(Cc2nc3nccc(-c4cc5ccccc5o4)n3n2)cc1 | -0.828% |  | 
41 | CCCN1CCN(C(=O)C2CCCN(c3cnn(Cc4ccccc4)c(=O)c3)C2)CC1 (stereo not drawn) | 4.03% |  | 
42 | O=C(CCC1CCN(C(=O)c2ccccc2F)CC1)Nc1cccc(Cl)c1 |  | 12.6 µM (active) | 
43 | COc1ccc(CN2CCC[C@H]2c2nc(-c3ccc(N(C)C)nc3)no2)c(O)c1 | -5.35% [at 172 µM] |  | 
44 | Cn1ncc2c(C(=O)NCc3ccc4c(c3)OCO4)cc(-c3ccc(Cl)nc3)nc21 | -2.46% |  | 
45 | CNC(=O)c1cc(C2CC2)nc2onc(C3CCCN3C(=O)c3ccccc3)c12 (stereo not drawn) | 2.63% |  | 
46 | CN1CCCN(C[C@@H]2CN(C(=O)c3ccnn3C)C[C@@H]2CO)CC1 | 3.91% |  | 
47 | O=C(NC1CCCc2c1[nH]c1ccc(F)cc21)c1ccccn1 (stereo not drawn) | -59% |  | 
48 | CCC(=O)N1CCC2(CC1)CC(N1CCN(CC(C)C)CC1)CCO2 (stereo not drawn) | -2.2% |  | 

Row | Compound | activity change, negative = cytotoxicity | Potency | outcome
49 | Cc1nc(-c2ccccc2OC2CN(S(=O)(=O)c3c(C)noc3C)C2)no1 | 3.92% |  | 
50 | COc1ccc(-c2nc3ccncc3[nH]2)cc1 |  | 20 µM (active) | 
51 | Cn1ncc2c(C(=O)NCC(F)(F)F)cc(-c3ccc(C(F)(F)F)cc3)nc21 |  |  | inactive
52 | O=C(N[C@H]1[C@H](O)[C@H](O)C[C@@H]1c1ccncc1)c1ccccn1 | -11.5% [at 172 µM] |  | 
53 | CN(Cc1ccc(OC(F)(F)F)cc1)Cc1ccc(-c2ccccc2)cc1 | -3.55% |  | 
54 | O=C(Nc1ccc(F)cc1)c1cn2cc(-c3ccc(C(F)(F)F)cc3)sc2n1 | -0.955% |  | 
55 | O=C(NC1CCCN(c2cc(-c3ccc(Cl)cc3)[nH]n2)C1)c1ccncc1 (stereo not drawn) |  | 39.8 µM (active) | 
56 | O=C(NCCCc1ccccc1)C1CCc2nnc(-c3cccc(C(F)(F)F)c3)n21 (stereo not drawn) | -15.1% |  | 
57 | CSc1ccc(CNC(=O)c2noc(-c3ccc(C)cc3)n2)cc1 | 5.61% |  | 
58 | COc1cccc(CN2CCOC3CCN(C(=O)c4cccnc4)CC3C2=O)c1 (stereo not drawn) | -13% [at 172 µM] |  | 
59 | Cc1noc(C)c1[S+](=O)([O-])NC1CCN(Cc2cccc(-c3ccc(F)c(F)c3)c2)CC1 |  | 25.1 µM (active) | 
60 | CCCc1sc(NC(=O)C[C@H]2NC(=O)c3ccccc3NC2=O)nc1C(=O)OC | -32.3% |  | 
61 | O=C(NCc1nnc2n1C(C(=O)NCCc1ccc(Cl)cc1)CC2)c1ccc(Cl)cc1Cl (stereo not drawn) | -7.78% |  | 
62 | CCN(C1CCOCC1)C1CN(C(=O)C2CCC2)C1 | -1.75% |  | 
63 | CC(=O)N1CCC(C2CCN(C(=O)CCCc3nc4ccccc4[nH]3)C2)CC1 (stereo not drawn) | -4.93% |  | 
64 | COCC(=O)N1C[C@@H](COc2cccnc2)[C@H](c2ccccn2)C1 | -1.3% |  | 
65 | O=C(NCc1cc2n(n1)CCCN(C1CCCCC1)C2)c1cccc(F)c1 | 0.948% |  | 
66 | CN1C(=O)c2cccn2CC1C(=O)Nc1ccc(F)cc1F (stereo not drawn) | 3.42% |  | 
67 | O=C(c1ccoc1)N1CCOc2ccc(CN3CCc4ccccc4C3)cc2C1 |  | 39.8 µM (active) | 
68 | Cc1ccc(NC(=O)CC2CCCN(c3cn[nH]c(=O)c3)C2)cc1F (stereo not drawn) | -5.38% |  | 
69 | O=C(Nc1ccc(F)cc1)c1ccc2nc(-c3cccnc3)oc2c1 | -10.8% [at 172 µM] |  | 
70 | COc1ccccc1-c1ccc(CN2CCCCC2C(=O)NCc2cccc(Cl)c2)cc1 (stereo not drawn) |  | 22.4 µM (active) | 
71 | CC(=O)NC1CN(c2ccnc3ccnn23)C1 | -10.6% [at 172 µM] |  | 
72 | Cc1ccc(N2CCN(C(=O)c3ccc4c(c3)N(C)C3CCCCCN3C4=O)CC2)cc1 (stereo not drawn) |  | 39.8 µM (active) | 

Row | Compound | activity change, negative = cytotoxicity | Potency | outcome
73 | COCCNC(=O)C(C)[C@@H]1CC[C@@]2(C)CC[C@H](NC(=O)c3ccccc3)[C@@H](C)[C@@H]2[C@H]1O (stereo partly drawn) |  |  | inactive
74 | COc1ccc(NC(=O)[C@@H]2C[C@@H](O)CN2C2CCN(C(=O)c3cccc(OC)c3)CC2)cc1 | -22.3% |  | 
75 | O=C1NCc2ccccc2CC12CCCCN2Cc1cccc(F)c1F (stereo not drawn) |  | 50.1 µM (active) | 
76 | O=C(NC1CCCCC1)N1CCCCC1c1noc(COCC2CC2)n1 (stereo not drawn) | -29.1% |  | 
77 | CC(=O)N1CCC2(CC1)CN(C(=O)Cc1cccc(Cl)c1)CCO2 | 0.172% |  | 
78 | CCCn1cnc2c1CN(S(=O)(=O)c1ccc(C#N)cc1)[C@H](C(=O)OC)C2 | 3.28% [at 172 µM] |  | 
79 | Cc1cc(C)n(-c2ccc(NC(=O)CC[C@H]3NC(=O)c4ccccc4NC3=O)cc2)n1 | 0.189% |  | 
80 | O=C(O)CN1CCNc2nc(CNc3ccc(F)cc3)n(Cc3ccccc3)c2C1=O |  |  | inactive [at 172 µM]
81 | Cc1nc(CC(=O)N[C@@H]2COCC[C@H]2Oc2ccc(C#N)cc2)c(C)s1 | -10.6% |  | 
82 | Cc1nccn1CC(=O)NCC1CCN(c2cc(-c3ccccc3)[nH]n2)CC1 | 0.823% |  | 
83 | O=C(NCc1cnn(Cc2ccccc2)c1)c1ccc2oc(-c3cccc(F)c3)nc2c1 |  | 7.08 µM (active) | 
84 | Cc1nc(CCNC(=O)NC2CCCC2)no1 | 0.591% |  | 
85 | COc1ccc2c(c1)OCC(C(=O)N1CCCN(c3ncccn3)CC1)C2 (stereo not drawn) |  |  | inactive
86 | CCCCc1cc(C[C@H]2CNCC[C@H]2CC(=O)N(CC)CC)no1 | -22.1% [at 172 µM] |  | 
87 | O=C(Cc1cccnc1)N1CCCC(c2nc(CCOCC3CCCC3)no2)C1 (stereo not drawn) | -14.1% |  | 
88 | Cc1ccc(-c2ccc3nnc(CNC(=O)c4cccnc4)n3n2)cc1C | -0.42% |  | 
89 | CCOC(=O)c1ccc(NC(=O)CCn2ccn3nc4c(c3c2=O)CCCC4)cc1 | -21.7% |  | 
90 | CCOCCOC1CCN(C(=O)NCc2ccc(C)cc2)CC1 | -9.46% |  | 
91 | CN(CCc1cn[nH]c1)c1ccc(-c2nc(-c3ccccc3F)no2)cn1 |  | 31.6 µM (active) | 
92 | CC(c1ccon1)N(C)Cc1cnc(S(=O)(=O)C(C)C)n1Cc1ccccc1F (stereo not drawn) | -13.1% |  | 
93 | O=C(Nc1ccccc1)N1CCN2C(=O)N(Cc3ccc(F)cc3)C[C@H]2C1 | -21.7% [at 172 µM] |  | 
